Results as given in PubChem BioAssay.
Activity calls are given as the source filed them. Unless noted, no rule for the calls is given here.

Tests used:
[1] = A549 cell viability effects, profiling panel, calcein-AM fluorescence, 48 h, basal (AID 1162); conditions: higher = more signal; also: test concentration not given here
[2] = adipocyte viability effects, profiling panel, cell-based, 3T3-L1 adipocytes, calcein-AM fluorescence, 48 h, basal (AID 1163); conditions: 3T3-L1 adipocytes viability, higher = more signal; also: test concentration not given here
[3] = HepG2 cell viability effects, profiling panel, calcein-AM fluorescence, 48 h, basal (AID 1164); conditions: higher = more signal; also: test concentration not given here
[4] = MM1S cell viability effects, profiling panel, calcein-AM fluorescence, 48 h, basal (AID 1165); conditions: higher = more signal;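 also: viability of MM1S multiple myeloma cells under basal unstimulated conditions; test concentration not given here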
[5] = basal RPMI8226 viability, no added stimulus, profiling panel, cell-based, calcein-AM fluorescence, 48 h, PK04 Diversity Set (AID 1166); conditions: RPMI8226 myeloma viability, higher = more signal;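 also: cells grown under basal conditions without added stimulus; test concentration not given here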
[6] = basal HepG2 mitochondrial membrane potential changes, profiling panel, cell-based, JC-1 fluorescence, 24 h, 100 nL compound (AID 1167); conditions: higher = more signal; also: test concentration not given here
[7] = basal 3T3-L1 adipocyte mitochondrial potential changes, profiling panel, cell-based, JC-1 fluorescence, 3T3-L1 adipocytes, 24 h, 100 nL compound (AID 1168); conditions: JC-1 mitochondrial fluorescence, higher = more signal, called active from +8 up or from −8 down; also: test concentration not given here
[8] = basal RPMI8226 mitochondrial membrane potential changes, profiling panel, cell-based, JC-1 fluorescence, 24 h, 100 nL compound (AID 1169); conditions: RPMI8226 myeloma, JC-1 mitochondrial potential fluorescence, higher = more signal; also: test concentration not given here
[9] = basal MM1S mitochondrial membrane potential changes, profiling panel, cell-based, JC-1 fluorescence, 24 h, 100 nL compound (AID 1170); conditions: higher = more signal; also: test concentration not given here
[10] = A549 lung cancer cell viability effects, profiling panel, resazurin fluorescence, 24 h, PK04 Diversity Set (AID 1171); conditions: higher = more signal, called active from +8 up or from −8 down; also: test concentration not given here
[11] = HepG2 liver cancer cell viability effects, profiling panel, resazurin fluorescence, 24 h, PK04 Diversity Set (AID 1172); conditions: higher = more signal; also: test concentration not given here
[12] = basal S. cerevisiae growth modulation, no modifier, primary screen, OD600, strain BY4716, 24 h, basal condition (AID 1173); conditions: OD600, 24 h, higher = more signal, called active from +8 up or from −8 down
[13] = MM1S myeloma cell viability, profiling panel, resazurin fluorescence, basal, 24 h, PK04 Diversity Set (AID 1174); conditions: higher = more signal, called active from +8 up or from −8 down;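 also: MM1S multiple myeloma cell line; test concentration not given here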
[14] = molecular target: Dihydroorotate dehydrogenase (quinone), mitochondrial (Plasmodium falciparum (isolate 3D7)) (UniProt Q08210); assay: PfDHODH enzyme inhibitors, primary screen, biochemical, C-terminal His tag, absorbance 600 nm (AID 1175); conditions: DCIP absorbance 600 nm, higher = more signal, called active from +8 up or from −8 down;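 also: recombinant parasite enzyme with a five histidine tag at its C terminus; test concentration not given here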
[15] = P. aeruginosa biofilm formation inhibitors, primary screen, strain PAO1, LB-PBS medium, absorbance 600 nm (AID 1176); also: test concentration not given here; conditions: P. aeruginosa PAO1 growth/biofilm, A600, 12 h; higher = more signal
[16] = S. cerevisiae RM11-1a growth modifiers, primary screen, strain RM11-1a, OD600, basal, 24 h (AID 1177); conditions: OD600, 24 h, higher = more signal, called active from +8 up or from −8 down;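 also: cultures grown under basal conditions with no added stressor; test concentration not given here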
[17] = E. coli acrAB mutant growth effects, primary screen, E. coli filamentation inducers, strain DRC39, OD650, 24 h (AID 1178); conditions: higher = more signal, called active from +8 up or from −8 down;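 also: growth measured as culture turbidity by optical density at 650 nm; test concentration not given here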
[18] = E. coli acrAB mutant growth effects, primary screen, E. coli filamentation inducers, strain DRC39, OD650, 48 h (AID 1179);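 also: screen aims at cell division blockers that make cells filament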; conditions: E. coli DRC39 delta-acrAB growth, higher = more signal, called active from +8 up or from −8 down
[19] = RPMI8226 myeloma cell viability, profiling panel, resazurin fluorescence, basal, 24 h, PK04 Diversity Set (AID 1180); conditions: higher = more signal;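 also: RPMI8826 multiple myeloma cell line at 5000 cells per well; test concentration not given here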
[20] = molecular target: E3 ubiquitin-protein ligase XIAP (Homo sapiens) (UniProt P98170); assay: XIAP binders, primary screen, biophysical, small-molecule microarray, fluorescence 635 nm (AID 1181); conditions: small-molecule microarray binding, higher = more signal;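 also: score merges 667 nm emission and signal to noise over triplicate slides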
E3 ubiquitin-protein ligase XIAP (Homo sapiens), sequence (P98170 whole entry, looked up): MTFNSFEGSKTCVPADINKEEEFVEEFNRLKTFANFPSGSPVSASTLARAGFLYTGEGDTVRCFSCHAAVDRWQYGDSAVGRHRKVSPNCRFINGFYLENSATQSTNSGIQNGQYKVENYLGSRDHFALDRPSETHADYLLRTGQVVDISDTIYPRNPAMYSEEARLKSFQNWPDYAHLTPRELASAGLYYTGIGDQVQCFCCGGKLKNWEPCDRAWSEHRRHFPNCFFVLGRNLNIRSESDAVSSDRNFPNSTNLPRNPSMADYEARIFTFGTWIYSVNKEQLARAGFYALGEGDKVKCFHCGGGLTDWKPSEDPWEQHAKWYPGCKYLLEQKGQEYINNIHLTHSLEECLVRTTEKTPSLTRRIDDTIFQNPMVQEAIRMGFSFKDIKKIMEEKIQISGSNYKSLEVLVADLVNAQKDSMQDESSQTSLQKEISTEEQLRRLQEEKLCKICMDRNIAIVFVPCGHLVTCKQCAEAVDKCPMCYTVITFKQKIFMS

Dihydroorotate dehydrogenase (quinone), mitochondrial (Plasmodium falciparum (isolate 3D7)), sequence (Q08210 whole entry, looked up): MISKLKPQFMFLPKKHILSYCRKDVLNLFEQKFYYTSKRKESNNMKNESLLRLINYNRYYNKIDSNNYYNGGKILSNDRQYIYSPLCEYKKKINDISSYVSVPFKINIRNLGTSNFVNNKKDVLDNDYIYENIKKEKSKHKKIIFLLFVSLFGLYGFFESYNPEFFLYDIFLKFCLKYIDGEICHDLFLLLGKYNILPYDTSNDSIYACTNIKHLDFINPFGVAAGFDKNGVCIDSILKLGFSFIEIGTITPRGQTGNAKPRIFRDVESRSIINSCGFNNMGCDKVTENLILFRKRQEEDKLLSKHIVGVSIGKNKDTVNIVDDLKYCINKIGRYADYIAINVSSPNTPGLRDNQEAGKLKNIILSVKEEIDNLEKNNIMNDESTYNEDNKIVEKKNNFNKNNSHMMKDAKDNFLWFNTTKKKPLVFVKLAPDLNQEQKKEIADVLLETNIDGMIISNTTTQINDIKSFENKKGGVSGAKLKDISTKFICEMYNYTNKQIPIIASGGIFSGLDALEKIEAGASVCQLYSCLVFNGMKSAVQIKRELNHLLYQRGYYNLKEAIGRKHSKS

SMILES | z-score [1] | z-score [2] | z-score [3] | z-score [4] | z-score [5] | z-score [6] | z-score [7] | z-score [8] | z-score [9] | z-score [10] | z-score [11] | z-score [12] | z-score [13] | composite z-score [14] | z-score [15] | z-score [16] | z-score [17] | z-score [18] | z-score [19] | composite z-score [20]
C=CCC(OC(C)=O)[C@@H]1[C@@H](N(Cc2cccc3ccccc23)C(=O)Cc2ccc(F)cc2)c2cc(OCCCO)ccc2N1C(=O)c1ccc2ccccc2n1 (stereo not given in full) | -0.359 | 0.389 | -0.117 | 0.866 | -0.381 | 1.69 | -0.109 (inactive) | 0.515 | -0.669 | 0.067 (inactive) | -0.157 | 0.0526 (inactive) | 0.263 (inactive) | 0.451 (inactive) | 0.501 (inactive) | -0.142 (inactive) | -0.406 (inactive) | 0.0816 (inactive) | 0.493 | 0.357
COC(=O)[C@@]1(Cc2ccc(OC)cc2)[C@H]2c3cc(C(=O)N4CCCC4)n(Cc4cccc5ccccc45)c3C[C@H]2CN1C(=O)c1ccccc1 | -0.249 | -0.305 | 1.39 | -0.47 | -0.718 | 2.15 | -0.198 (inactive) | -0.427 | -1.26 | -0.506 (inactive) | -0.18 | 1.07 (inactive) | -0.619 (inactive) | 0.237 (inactive) | -0.362 (inactive) | 1.08 (inactive) | 0.24 (inactive) | 0.277 (inactive) | 0.0686 | 0.5
CCCCO[C@H]1C[C@H]2C(I)=C[C@@H]1C(=O)[C@]21CO1 | -0.788 | -0.894 | -0.534 | -1.98 | -1.16 | -1.39 | -0.0178 (inactive) | 0.432 | -0.569 | 0.0651 (inactive) | -0.0876 | -8.45 (active) | -0.67 (inactive) | -0.0864 (inactive) | 0.0481 (inactive) | -1.31 (inactive) | -0.814 (inactive) | -1.05 (inactive) | -0.0824 | -0.255
CCOC(=O)C[C@H]1[C@H](OC(=O)c2cc3ccccc3oc2=O)[C@@H](NC(=O)Cc2ccc(OC)cc2)c2cc(OCCCO)ccc2N1C(=O)c1ccc2ccccc2n1 | 0.167 | 0.66 | 0.493 | -0.171 | 0.865 | -0.917 | -0.0891 (inactive) | -0.265 | 0.429 | -0.341 (inactive) | -0.604 | -1.05 (inactive) | -0.377 (inactive) | 0.0564 (inactive) | -0.234 (inactive) | -0.315 (inactive) | 0.928 (inactive) | 0.337 (inactive) | -0.0615 | -0.0414
CCOC(=O)C1CCCCN1 (stereo not given) | -0.293 | 0.542 | 0.0621 | 0.481 | 0.166 | -0.319 | 0.121 (inactive) | 0.292 | 0.319 | -0.642 (inactive) | -0.241 | 0.466 (inactive) | 0.122 (inactive) | -0.254 (inactive) | 0.0619 (inactive) | 0.0958 (inactive) | -0.33 (inactive) | -0.0724 (inactive) | -0.809 | -0.222
COC(=O)[C@H](Cc1ccccc1)N1CC(/C=C/C2CC2)=C[C@H]1[C@H](O)Cc1ccccc1 | 0.13 | -0.0604 | -0.551 | -3.38 | -3.98 | -2.09 | 0.128 (inactive) | -1.19 | -3.06 | -0.395 (inactive) | -0.57 | -2.67 (inactive) | -3.01 (inactive) | -0.258 (inactive) | 0.188 (inactive) | -0.55 (inactive) | -0.0993 (inactive) | -0.0274 (inactive) | -2.71 | -0.102
CC(C)C[C@@H]1NC(=O)[C@@H]2C[C@H](C(=O)NCCCCN(C)C)[C@H](c3cccc(OCCO)c3)N2C1=O | 0.355 | 0.507 | -1.2 | 0.26 | 0.54 | -0.627 | 0.454 (inactive) | -0.601 | -0.443 | 0.389 (inactive) | 0.0064 | -0.453 (inactive) | 0.303 (inactive) | -1.21 (inactive) | 0.655 (inactive) | -0.121 (inactive) | 0.0825 (inactive) | -0.653 (inactive) | -0.127 | -0.0749
COCCOC(=O)N1C(=O)[C@@]2(c3cc(C#CC4=CCCCC4)ccc31)[C@H](C(=O)N1CCCCCCC1)[C@H]1C(=O)O[C@H](c3ccccc3)[C@H](c3ccccc3)N1[C@@H]2c1ccc(O)cc1 | 0.868 | 0.936 | 0.474 | -0.625 | -0.593 | -0.239 | 1.02 (inactive) | -0.386 | -0.272 | -1.09 (inactive) | 0.0166 | 0.566 (inactive) | 0.0499 (inactive) | -1.67 (inactive) | 1.51 (inactive) | 0.396 (inactive) | -0.698 (inactive) | -0.863 (inactive) | -0.258 | -0.0025
